# This excerpt belongs to a sample that is enriched for the strongest signals.
# Columns and labels:
# Experiment in all cases: glycan array binding signal (z-score within array); higher = stronger binding
# Settings in all cases: glycan notation: IUPAC condensed, linker removed
# [1] = molecular target: GlcNAc(b1-3)Gal(b1-4)GlcNAc(b1-3)Gal(b1-4)GlcNAc(b1-3)Gal(b1-4)GlcNAc(b1-3)Gal(b1-4)GlcNAc(b1-2)Man(a1-3)[GlcNAc(b1-3)Gal(b1-4)GlcNAc(b1-3)Gal(b1-4)GlcNAc(b1-3)Gal(b1-4)GlcNAc(b1-3)Gal(b1-4)GlcNAc(b1-2)Man(a1-6)]Man(b1-4)GlcNAc(b1-4)[Fuc(a1-6)]GlcNAc
# Summary of the method: (§1)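 The Consortium for Functional Glycomics database supplied 3228 glycan arrays, of which those lacking an available protein sequence were dropped. The binding signal, a within-array Z-score, was averaged across arrays of the same protein sequence and across linkers. Negative scores can be read as non-binding.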
# [2] = molecular target: GlcNAc(b1-3)Gal(b1-4)GlcNAc(b1-3)Gal(b1-4)GlcNAc(b1-3)Gal(b1-4)GlcNAc(b1-3)Gal(b1-4)GlcNAc(b1-2)[GlcNAc(b1-3)Gal(b1-4)GlcNAc(b1-3)Gal(b1-4)GlcNAc(b1-3)Gal(b1-4)GlcNAc(b1-3)Gal(b1-4)GlcNAc(b1-6)]Man(a1-6)[GlcNAc(b1-3)Gal(b1-4)GlcNAc(b1-3)Gal(b1-4)GlcNAc(b1-3)Gal(b1-4)GlcNAc(b1-3)Gal(b1-4)GlcNAc(b1-2)Man(a1-3)]Man(b1-4)GlcNAc(b1-4)[Fuc(a1-6)]GlcNAc
# Summary of the method: as §1
# [3] = molecular target: GlcNAc(b1-3)Gal(b1-4)GlcNAc(b1-3)Gal(b1-4)GlcNAc(b1-3)GalNAc
# Summary of the method: as §1
# [4] = molecular target: GlcNAc(b1-3)Gal(b1-4)GlcNAc(b1-6)[Gal(b1-3)]GalNAc
# Summary of the method: as §1
# [5] = molecular target: GlcNAc(b1-3)Man
# Summary of the method: as §1
# [6] = molecular target: GlcNAc(b1-4)GlcNAc(b1-4)GlcNAc(b1-4)GlcNAc(b1-4)GlcNAc
# Summary of the method: as §1
# [7] = molecular target: Man(a1-2)Man(a1-6)[Man(a1-3)]Man(a1-6)[Man(a1-2)Man(a1-2)Man(a1-3)]Man(b1-4)GlcNAc(b1-4)GlcNAc
# Summary of the method: as §1
# [8] = molecular target: MurNAc(b1-4)GlcNAc
# Summary of the method: as §1
# [9] = molecular target: Neu5Ac(a2-3)Gal(b1-3)GalNAc(b1-4)[Neu5Ac(a2-8)Neu5Ac(a2-3)]Gal(b1-4)Glc
# Summary of the method: as §1
# [10] = molecular target: Neu5Ac(a2-3)Gal(b1-3)GlcNAc(b1-2)Man(a1-3)[Neu5Ac(a2-3)Gal(b1-3)GlcNAc(b1-2)Man(a1-6)]Man(b1-4)GlcNAc(b1-4)GlcNAc
# Summary of the method: as §1
# [11] = molecular target: Neu5Ac(a2-3)Gal(b1-3)GlcNAc(b1-6)GalNAc
# Summary of the method: as §1
# [12] = molecular target: Neu5Ac(a2-3)Gal(b1-4)GlcNAc(b1-3)Gal(b1-3)GlcNAc
# Summary of the method: as §1
# [13] = molecular target: Neu5Ac(a2-3)Gal(b1-4)[Fuc(a1-3)]GlcNAc(b1-3)GalNAc
# Summary of the method: as §1
# [14] = molecular target: Neu5Ac(a2-3)[GalNAc(b1-4)]Gal(b1-4)Glc
# Summary of the method: as §1
# [15] = molecular target: Neu5Ac(a2-6)Gal(b1-4)GlcNAc(b1-2)Man(a1-3)[Gal(b1-4)GlcNAc(b1-2)Man(a1-6)]Man(b1-4)GlcNAc(b1-4)GlcNAc
# Summary of the method: as §1
# [16] = molecular target: Neu5Ac(a2-6)Gal(b1-4)GlcNAc(b1-2)Man(a1-3)[Neu5Ac(a2-6)Gal(b1-4)GlcNAc(b1-2)Man(a1-6)]Man(b1-4)GlcNAc(b1-4)[Fuc(a1-6)]GlcNAc
# Summary of the method: as §1
# [17] = molecular target: Neu5Ac(a2-6)Gal(b1-4)GlcNAc(b1-2)Man(a1-6)Man(b1-4)GlcNAc(b1-4)GlcNAc
# Summary of the method: as §1
# [18] = molecular target: Neu5Ac(a2-6)Gal(b1-4)GlcNAc(b1-3)Gal(b1-3)GlcNAc
# Summary of the method: as §1
# [19] = molecular target: Neu5Ac(a2-6)Gal(b1-4)GlcNAc(b1-3)Gal(b1-4)GlcNAc(b1-3)Gal(b1-4)GlcNAc(b1-2)Man(a1-3)[Neu5Ac(a2-6)Gal(b1-4)GlcNAc(b1-3)Gal(b1-4)GlcNAc(b1-3)Gal(b1-4)GlcNAc(b1-2)Man(a1-6)]GalNAc
# Summary of the method: as §1
# [20] = molecular target: Neu5Ac(a2-6)Gal(b1-4)GlcNAc(b1-3)Gal(b1-4)GlcNAc(b1-3)GalNAc
# Summary of the method: as §1
# [21] = molecular target: Neu5Ac(a2-6)Gal(b1-4)GlcNAc(b1-3)Gal(b1-4)GlcNAc(b1-3)[Neu5Ac(a2-6)Gal(b1-4)GlcNAc(b1-3)Gal(b1-4)GlcNAc(b1-6)]GalNAc
# Summary of the method: as §1
# [22] = molecular target: Neu5Ac(a2-8)Neu5Ac(a2-3)Gal(b1-3)GalNAc(b1-4)[Neu5Ac(a2-8)Neu5Ac(a2-3)]Gal(b1-4)Glc
# Summary of the method: as §1
# [23] = molecular target: Neu5Ac(a2-8)Neu5Ac(a2-3)[Gal(b1-3)GalNAc(b1-4)]Gal(b1-4)Glc
# Summary of the method: as §1
# [24] = molecular target: Neu5Ac9Ac(a2-6)Gal(b1-4)GlcNAc
# Summary of the method: as §1
# [25] = molecular target: Neu5Gc(a2-6)Gal(b1-4)GlcNAc
# Summary of the method: as §1
# [26] = molecular target: Neu5Gc(a2-8)Neu5Ac(a2-3)Gal(b1-4)GlcNAc
# Summary of the method: as §1
binder,measurement,setting,value
LlpA (Arthrobacter sp) (protein) MGSSHHHHHHSSGLVPRGSHMTLHPETALRPGAAATSPNSRYRLLYQTDGNLVLYGPDGPLWDSGTNGHGAGACIMQADGNLVLYGPNDEYVWDTETDNNPGSRLVIQDDGNAVIYRPDGSPLWATETCQPPGSADSHVLQSGSTLTPTHGIRSANGLYGLLYQTDGNLVFYGPDGPLWDSGTNGRGAGACIMQPDGNLVLYGPHDEYVWDTETDNNPGSRLVIQDDGNAVIYRPDGNPTWVTGTH,glycan array binding signal (z-score),[1],2.07
same,glycan array binding signal (z-score),[2],1.82
same,glycan array binding signal (z-score),[3],0.18
same,glycan array binding signal (z-score),[4],-0.319
same,glycan array binding signal (z-score),[5],1.02
same,glycan array binding signal (z-score),[6],0.068
same,glycan array binding signal (z-score),[7],0.31
same,glycan array binding signal (z-score),[8],-0.798
same,glycan array binding signal (z-score),[9],-0.752
same,glycan array binding signal (z-score),[10],-0.65
same,glycan array binding signal (z-score),[11],0.849
same,glycan array binding signal (z-score),[12],0.273
same,glycan array binding signal (z-score),[13],1.8
same,glycan array binding signal (z-score),[14],0.446
same,glycan array binding signal (z-score),[15],-0.376
same,glycan array binding signal (z-score),[16],2.31
same,glycan array binding signal (z-score),[17],0.4
same,glycan array binding signal (z-score),[18],-0.33
same,glycan array binding signal (z-score),[19],2.47
same,glycan array binding signal (z-score),[20],0.214
same,glycan array binding signal (z-score),[21],0.568
same,glycan array binding signal (z-score),[22],1.98
same,glycan array binding signal (z-score),[23],0.321
same,glycan array binding signal (z-score),[24],0.62
same,glycan array binding signal (z-score),[25],-0.005
same,glycan array binding signal (z-score),[26],-0.504

# Reference: the supplement of paper PMC8728848
